Assay results taken from PubChem BioAssay (NCI).
Compounds without any hit were thinned out: in the full panel of roughly 83,000, 20% have a hit.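 48-hour exposure, single concentration, 96-well plates; percent growth endpoint where 0 means no net growth. Active: below 10.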 The source made the active and inactive calls.

How the values were obtained:
Experiment in all cases: NCI-60 one-dose screen, 48 h (100 = growth as untreated, 0 = no growth, -100 = all killed)
Details in all cases: 10 µM
DU-145 prostate = tested on: DU-145 prostate
K-562 leukemia = tested on: K-562 leukemia
MALME-3M melanoma = tested on: MALME-3M melanoma
MDA-MB-231 breast = tested on: MDA-MB-231 breast
SF-268 CNS = tested on: SF-268 CNS
SF-295 CNS = tested on: SF-295 CNS
SF-539 CNS = tested on: SF-539 CNS
UACC-257 melanoma = tested on: UACC-257 melanoma
M14 melanoma = tested on: M14 melanoma
HCT-15 colon = tested on: HCT-15 colon
HT29 colon = tested on: HT29 colon
SNB-75 CNS = tested on: SNB-75 CNS
SNB-19 CNS = tested on: SNB-19 CNS
U251 CNS = tested on: U251 CNS
PC-3 prostate = tested on: PC-3 prostate
SK-MEL-5 melanoma = tested on: SK-MEL-5 melanoma
LOX IMVI melanoma = tested on: LOX IMVI melanoma
SK-MEL-28 melanoma = tested on: SK-MEL-28 melanoma
RXF 393 renal = tested on: RXF 393 renal
UACC-62 melanoma = tested on: UACC-62 melanoma

SMILES | growth (DU-145 prostate) | growth (K-562 leukemia) | growth (MALME-3M melanoma) | growth (MDA-MB-231 breast) | growth (SF-268 CNS) | growth (SF-295 CNS) | growth (SF-539 CNS) | growth (UACC-257 melanoma) | growth (M14 melanoma) | growth (HCT-15 colon) | growth (HT29 colon) | growth (SNB-75 CNS) | growth (SNB-19 CNS) | growth (U251 CNS) | growth (PC-3 prostate) | growth (SK-MEL-5 melanoma) | growth (LOX IMVI melanoma) | growth (SK-MEL-28 melanoma) | growth (RXF 393 renal) | growth (UACC-62 melanoma)
COc1cc(NC(=O)C2=C(N3CCOCC3)/C(=C/c3ccc(Cl)cc3)CC2)cc(OC)c1OC | 99.4% (inactive) | 49.7% (inactive) | 93.6% (inactive) | 91.6% (inactive) | 114% (inactive) | 118% (inactive) | 101% (inactive) | 59.5% (inactive) | 97.3% (inactive) | 73% (inactive) | 86% (inactive) | 90.5% (inactive) | 79.3% (inactive) | 91.2% (inactive) | 44.8% (inactive) | 66.3% (inactive) | 89.4% (inactive) | 112% (inactive) | – | –
CSc1nc2c(c(=O)n1C)CN(Cc1ccccc1)C(=O)CN2 | 109% (inactive) | 85.2% (inactive) | – | 96.8% (inactive) | 104% (inactive) | 103% (inactive) | 91.1% (inactive) | 86.9% (inactive) | 88.6% (inactive) | 85.7% (inactive) | 110% (inactive) | 76.9% (inactive) | 97.6% (inactive) | 94% (inactive) | – | 101% (inactive) | 92.1% (inactive) | 102% (inactive) | 75.2% (inactive) | 83.6% (inactive)
Cc1ccc(C2=NN(c3ccc(S(C)(=O)=O)cc3)C(=O)CC2)cc1 | 6.77% (active) | 11.7% (inactive) | 45.5% (inactive) | 47.8% (inactive) | 55.2% (inactive) | – | -7.93% (active) | 50.7% (inactive) | 10.2% (inactive) | – | 11.1% (inactive) | 8.1% (active) | 55% (inactive) | – | 29.3% (inactive) | 13.9% (inactive) | 33.7% (inactive) | 51.4% (inactive) | 15.4% (inactive) | 42.9% (inactive)
c1ccc(CCCCc2ccc3ccccc3n2)cc1 | 111% (inactive) | 102% (inactive) | 98.2% (inactive) | 106% (inactive) | 99% (inactive) | 106% (inactive) | 101% (inactive) | 103% (inactive) | 98.1% (inactive) | 90.1% (inactive) | 87.1% (inactive) | 93.6% (inactive) | 105% (inactive) | 90.6% (inactive) | 77.1% (inactive) | 109% (inactive) | 96.1% (inactive) | 104% (inactive) | – | 102% (inactive)
O=C(O)Cc1ccc(O)c(O)c1 | 113% (inactive) | 102% (inactive) | – | 99.2% (inactive) | 97.6% (inactive) | 102% (inactive) | 89.9% (inactive) | 110% (inactive) | 96.5% (inactive) | 96.4% (inactive) | 115% (inactive) | 68.8% (inactive) | 102% (inactive) | 109% (inactive) | 106% (inactive) | 94.1% (inactive) | 107% (inactive) | 103% (inactive) | 94.2% (inactive) | 105% (inactive)
Fc1ccc(C(c2ccc(F)cc2)C(Cl)Cl)cc1 | 104% (inactive) | 91.2% (inactive) | – | 92.4% (inactive) | 110% (inactive) | 105% (inactive) | 106% (inactive) | 111% (inactive) | 103% (inactive) | 104% (inactive) | 97.7% (inactive) | 96.1% (inactive) | 101% (inactive) | 103% (inactive) | 92.2% (inactive) | 101% (inactive) | 96.3% (inactive) | 101% (inactive) | 86.9% (inactive) | 106% (inactive)
CCOC(=O)Cn1c(=O)c2sc3ncccc3c2n2nnc(-c3ccccc3)c12 | 119% (inactive) | 96.4% (inactive) | – | 87.2% (inactive) | 112% (inactive) | 110% (inactive) | 105% (inactive) | 108% (inactive) | 99% (inactive) | 107% (inactive) | 107% (inactive) | 77.2% (inactive) | 101% (inactive) | 104% (inactive) | 94.8% (inactive) | 104% (inactive) | 97.4% (inactive) | 104% (inactive) | 112% (inactive) | 90.5% (inactive)
COc1ccc(C2CC(c3cc(OC)c(OC)c(OC)c3)=NN2)cc1 (centres undefined) | 91.5% (inactive) | 11.2% (inactive) | – | 86.8% (inactive) | 74.2% (inactive) | 48.1% (inactive) | 78.7% (inactive) | 120% (inactive) | 92.6% (inactive) | 36.2% (inactive) | 29.9% (inactive) | 68.5% (inactive) | 68.3% (inactive) | 26.2% (inactive) | – | 81.4% (inactive) | 43.9% (inactive) | 113% (inactive) | 92.5% (inactive) | 67% (inactive)
Cc1ccc(NC(=S)NNC(=S)Nc2ccc(C)cc2)cc1 | 102% (inactive) | 19.4% (inactive) | – | 72.5% (inactive) | 85% (inactive) | 30% (inactive) | 62.5% (inactive) | 75.8% (inactive) | 44.2% (inactive) | 44.1% (inactive) | 82.6% (inactive) | 40.2% (inactive) | 65.4% (inactive) | 56.8% (inactive) | 77.2% (inactive) | 55.6% (inactive) | 75.3% (inactive) | 70.8% (inactive) | 91.5% (inactive) | 48.2% (inactive)
COc1ccc2c(c1)C(CC(=O)NN)CCC2 (centres undefined) | 114% (inactive) | 94.3% (inactive) | – | 101% (inactive) | 96.3% (inactive) | 109% (inactive) | 100% (inactive) | 90.5% (inactive) | 104% (inactive) | 104% (inactive) | 112% (inactive) | 89.9% (inactive) | 109% (inactive) | 102% (inactive) | 100% (inactive) | 104% (inactive) | 93.7% (inactive) | 113% (inactive) | 115% (inactive) | 104% (inactive)
NC(N)=N/N=C(\c1ccccc1)C(O)c1ccccc1 (centres undefined) | 112% (inactive) | 90.7% (inactive) | 96.2% (inactive) | 100% (inactive) | – | 102% (inactive) | 111% (inactive) | 101% (inactive) | – | 111% (inactive) | 92.3% (inactive) | 93.7% (inactive) | 95.3% (inactive) | 106% (inactive) | – | 103% (inactive) | 94.2% (inactive) | 107% (inactive) | 98.8% (inactive) | 94.6% (inactive)
CCCCN1C(=O)CC(SC2CC(=O)N(CCCC)C2=O)C1=O (centres undefined) | 103% (inactive) | 118% (inactive) | – | 108% (inactive) | 101% (inactive) | 109% (inactive) | 105% (inactive) | 98.6% (inactive) | 113% (inactive) | 120% (inactive) | 76.1% (inactive) | 87.4% (inactive) | 99.5% (inactive) | 107% (inactive) | 99.4% (inactive) | 104% (inactive) | 95% (inactive) | 121% (inactive) | 122% (inactive) | –
C=CCNCCN1C(=O)c2ccc3c4c(ccc(c24)C1=O)C(=O)N(CCNCC=C)C3=O | -87.7% (active) | 1.43% (active) | – | 5.12% (active) | -17.5% (active) | -73.1% (active) | -90.6% (active) | -90.3% (active) | -84.3% (active) | -67.4% (active) | -44.9% (active) | -37.9% (active) | -88.1% (active) | -89.4% (active) | -7.8% (active) | -95.4% (active) | -78.8% (active) | -57% (active) | -74.3% (active) | -74.9% (active)
Cc1cc(Br)nnc1Br | 121% (inactive) | 99.5% (inactive) | – | 92.7% (inactive) | 107% (inactive) | 111% (inactive) | 87.9% (inactive) | 133% (inactive) | 96.8% (inactive) | 102% (inactive) | 113% (inactive) | 75.4% (inactive) | 110% (inactive) | 112% (inactive) | 110% (inactive) | 94.7% (inactive) | 108% (inactive) | 114% (inactive) | 120% (inactive) | 111% (inactive)
COc1ccc(C2CC(c3cccs3)=NN2c2ccc(S(N)(=O)=O)cc2)cc1 (centres undefined) | 102% (inactive) | 67.6% (inactive) | – | 91.9% (inactive) | 97.6% (inactive) | 95.8% (inactive) | 104% (inactive) | 30.5% (inactive) | 78.4% (inactive) | 84.3% (inactive) | 86.8% (inactive) | 70.7% (inactive) | 77.4% (inactive) | 78% (inactive) | 49.9% (inactive) | 60.8% (inactive) | 102% (inactive) | 63.2% (inactive) | 93.6% (inactive) | 42.8% (inactive)
CC1OC2CC(=O)OC2C2=C1C(=O)c1c(O)c3c(c(O)c1C2=O)C1CC(O)C3(O)C(C)O1 (centres undefined) | -94.9% (active) | 6.27% (active) | – | -16.3% (active) | 1.92% (active) | 3.26% (active) | -84.2% (active) | -58.4% (active) | -76.7% (active) | -15.8% (active) | -15.9% (active) | -28.9% (active) | 4.68% (active) | -23.4% (active) | 7.91% (active) | -96.1% (active) | -65.9% (active) | -51.5% (active) | -91.1% (active) | -76.5% (active)
O=C(COc1cccc(/C=C2\CSc3ccccc3C2=O)c1)c1ccc(Cl)cc1 | 94.9% (inactive) | -76.8% (active) | -61.9% (active) | 68.8% (inactive) | 29.9% (inactive) | -28.1% (active) | 50.6% (inactive) | -47% (active) | -34.7% (active) | -49.7% (active) | -86.3% (active) | 94.6% (inactive) | 60.8% (inactive) | -97.9% (active) | – | -94.4% (active) | -100% (active) | -81.7% (active) | – | -73.9% (active)
